# Vaccinia Venus: vaccinia inhibition (Venus reporter) | Potency, µM (highest dose often 36.5 µM), usual class: inhibitors | hit rate 0.46% among 330,000 | Vaccinia virus Venus reporter expression, fluorescence; calls by dose curve; tested in A549 cells; note: nearly all actives have a fitted effect of over 30% in size
# VACV mCherry inh: vaccinia inhibition (mCherry reporter); Vaccinia virus mCherry reporter infection, fluorescence; hit rate 0.63% among 310,000; AID 720579; Potency, µM (series often up to 36.5 µM), usual class: inhibitors; calls by dose curve; tested in A549 cells; note: nearly all actives have a fitted effect of over 35% in size
# HCV inh: inhibitors of hepatitis C virus infection. Huh7.5.1 HCVcc-Cre infection, luciferase reporter, 44 h. hit rate 3.4% among 340,000. Potency, µM (titrated, usually from 41.8 µM), usual class: inhibitors. AID 651820; active = well fitted inhibition curve with a large enough effect; inconclusive = small, poorly fitted or top-dose-only effect, or another doubt; inactive = no such curve, though single readings can be large or run the other way
#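 1,000 cells/well; 4 h culture; + compound; + HCVcc-Cre (~0.5 moi); 44 h; luciferase substrate, RT 15 min; read 15 sec.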
# LASV entry inh: blocks Lassa virus binding to or entry into cells; Potency, µM (series often up to 37.9 µM), hits mostly inhibitors; AID 540256; Lassa virus pseudotype entry inhibition, cell reporter; hit rate 1.2% among 300,000; calls by dose curve; tested in HEK293 cells; note: nearly all actives have a fitted effect of over 50% in size
# Marburg entry inh: blocks Marburg virus binding to or entry into cells | Marburg virus pseudotyped entry inhibition, cell reporter | Potency, µM (series often up to 37.8 µM), hits mostly inhibitors | hit rate 1.8% among 300,000 | AID 540276; calls by dose curve; tested in HEK293 cells
# Hits are given with their value; n = inactive; u = inconclusive; x = no result shown; ! = not active in a repeat; [ ] = dose if it differs, or a comment. Most compounds without a hit are left out; they make up all but 4.6% or so of the library.
SMILES,Vaccinia Venus,VACV mCherry inh,HCV inh,LASV entry inh,Marburg entry inh
C/C(=N/NC(=O)c1cccs1)c1c(C)[nH]n(-c2nc3ccccc3s2)c1=O,x,x,n,u,4.6µM
COc1ccc(NC(=O)c2sc3nc(-c4cc5ccc(OC)cc5oc4=O)[nH]c(=O)c3c2C)cc1,n,n,x,n,x
Cc1cc(C)c(C(=O)COC(=O)c2cc([N+](=O)[O-])ccc2N2CCOCC2)cc1C,n,n,n,n,n
Cc1ccc2nc(-c3ccccc3C)c(CN(CC3CCCO3)C(=O)c3cccs3)cc2c1 (stereo unspecified),n,n,x,x,x
CCC(=O)NC(c1ccc(OC)c(OC)c1)c1cc(Cl)c2cccnc2c1O (stereo unspecified),u,11µM,u,u,u
COc1cccc(/C=N/Nc2cc(-n3nc(C)cc3-c3ccccc3)ncn2)c1O,u,12.6µM,5.62µM,u,u
CCC(=O)N1c2nc(-c3ccco3)nn2C2(CCCCC2)[C@@H]2CCCC[C@@H]21,n,n,x,u,n
Cc1ccc(OCC(=O)NC2=NCCS2)cc1,n,x,n,u,u
CN1CCN(c2nc(-c3ccncc3)nc3ccccc23)CC1,n,n,u,n,7.9µM
Nc1ccn(C2OC(COC(=O)C34CC5CC(CC(C5)C3)C4)C(O)C2O)c(=O)n1 (stereo unspecified),u,0.316µM,n,n,n
CC[C@@H]1[C@H]2CCCC(=O)N3CC[C@@H](C[C@@H]1OC(=O)Nc1ccc4c(c1)OCO4)[C@@H]23,n,n,x,x,x
COc1ccc(CN(CCC(c2ccccc2)c2ccco2)C(=O)c2ccco2)cc1 (stereo unspecified),n,n,n,u,10µM
CCOC(=O)N1CCc2c(sc3c2c(=O)n(-c2ccccc2)c(=O)n3CC(=O)Nc2ccc(OC)cc2OC)C1,n,n,x,u,n
COc1ccc2nc(-c3ccccc3)[nH]c(=O)c2c1,n,n,2.8µM,x,x
c1ccc(C(Cc2nc(-c3ccncc3)no2)c2ccccc2)cc1,x,x,7.9µM,u,n
O=C(NC1CCCCC1)C(c1cccnc1)N(C(=O)CCl)c1ccccc1Cl (stereo unspecified),10µM,u,3.2µM,u,u
Cc1ccc(C)c(OCCCC(=O)Nc2nccs2)c1,n,n,13µM,n,n
O=C(Oc1c(Cl)cc(Cl)c2cccnc12)c1ccco1,u,13µM,u,u,u
O=C1[C@H]2[C@H]3[C@H](O)[C@H](O)C/C(=N\OCc4ccccc4)[C@H]3CC[C@H]2C(=O)N1Cc1ccc2c(c1)OCO2,x,x,x,x,n
Cc1ccccc1CN1C(=O)CS/C1=N/N=C/c1ccco1,n,n,u,10µM,n
O=C(Cn1c2ccccc2c(=O)c2ccccc21)N/N=C/c1cc([N+](=O)[O-])ccc1N1CCCCCC1,n,n,2.51µM,n,u
CCOC(=O)c1c(NC(=O)C2=C(C)NC(=S)NC2c2ccc(C)cc2)sc(C)c1C (stereo unspecified),n,n,10µM,u,u
COc1cc(OC)c(NC(=O)Cn2cnc3sc(C)c(S(=O)(=O)N4CCN(C)CC4)c3c2=O)cc1Cl,n,n,x,u,n
Cc1nc(N2CCN(S(=O)(=O)c3ccccc3C#N)CC2)c2c(-c3cccs3)csc2n1,x,x,10µM,x,x
CC(C)(C)OC(=O)N1CCC(c2c(C(=O)NCCN3CCC(Cc4ccccc4)CC3)cnn2-c2ccccc2)CC1,11µM,u,x,u,x
SMILES,Vaccinia Venus,VACV mCherry inh,HCV inh,LASV entry inh,Marburg entry inh
CN(c1ccc(C(=O)Nc2ccc(S(=O)(=O)N3CCCC3)cc2)cc1)S(C)(=O)=O,n,n,5.01µM,u,u
COc1cc(C2c3c(-c4ccccc4O)n[nH]c3C(=O)N2Cc2ccco2)cc(OC)c1OC (stereo unspecified),x,x,n,x,x
Cc1ccc2sc(N(CCCN(C)C)C(=O)c3ccc(S(=O)(=O)N(C)C4CCCCC4)cc3)nc2c1C,u,u,u,13µM,u
COc1ccc(N2CCN(C(=O)C3CCN(S(=O)(=O)c4cn(C)cn4)CC3)CC2)cc1,n,n,x,n,x
COc1ccc(NC(=O)c2cc(-c3ccc(C)c(C)c3O)n[nH]2)cc1Cl,n,n,2.5µM,n,n
CN(C)c1ccc(/C=N/NC(=S)NCc2ccccc2)cc1,n,n,n,0.28µM,n
Cc1ccc(Cn2c(C(=O)O)c(CNCc3cccs3)c3ccc(C)cc32)cc1,n,n,x,n,x
CCCCNc1nc(-c2ccccc2)nc(-n2ccnc2)n1,n,n,3.5µM,n,u
O=C(CN1C=NS(=O)(=O)c2ccccc21)Nc1ccccc1F,n,n,x,n,x
C=CCn1c(C)cc(-c2csc(NCC)n2)c1C,n,n,10µM,n,u
CCN(CC)c1ccc(C(=O)n2cnc3ccccc32)cc1,u,14µM,u,u,u
Cc1ccc(CNS(=O)(=O)c2cc3[nH]c(=O)c(=O)[nH]c3cc2C)cc1,n,n,x,n,x
CCCCC[C@@H]1C=C(C(=O)O)[C@H](c2ccc3c(c2)OCO3)N1S(=O)(=O)c1ccc(C)cc1,n,n,n,x,x
CSC1=NC(C)(C)C=C(/C=C/c2ccc(Cl)cc2)N1,n,n,8.9µM,u,u
O=C(N/N=C/c1sc2ccccc2c1O)c1cccc2ccccc12,u,u,1.8µM,u,14µM
COc1ccc(NC(=O)/C(C#N)=C/c2ccc(OCc3cc(=O)n4nc(C)sc4n3)cc2)cc1,n,n,x,n,n
CCOC(=O)C1(Cc2ccccc2)CCCN(CCCn2cccn2)C1 (stereo unspecified),n,n,n,u,n
CC(=O)c1cccc(Nc2ncnc3c2cnn3C)c1,n,n,x,u,x
Cc1ccc(C(=O)N2CCN3C(=O)c4ccccc4C23c2ccc(Cl)cc2)cc1 (stereo unspecified),u,x,10µM,u,u
O=C1c2ccccc2C(=O)N1c1ccc2ncccc2c1,n,n,x,x,x
Cc1cccnc1Nc1nc(-c2ccccn2)cs1,3.2µM,2.5µM,u,7.1µM,u
Cc1ccc(C2(c3noc(CN4CCC(c5ccncc5)CC4)n3)CCCC2)cc1,n,n,10µM,n,u
COc1ccc(/C=C/C(=O)c2cc(F)ccc2OC(=O)c2ccccc2C)cc1OC,u,u,n,u,5.2µM
CC(CN(C)C)CN1c2ccccc2CCc2ccccc21 (stereo unspecified),u,n,n,u,13µM
COc1cc(C#Cc2c(-c3cncn3C)n(C)c3ccc(-c4ccc(OC)nc4)cc23)cc(OC)c1,28µM,u,n,x,x
SMILES,Vaccinia Venus,VACV mCherry inh,HCV inh,LASV entry inh,Marburg entry inh
COc1ccccc1-n1c(=O)oc2ccc(Cl)cc2c1=O,13µM,x,u,u,u
Cc1cc(-c2nn(-c3ccccc3F)cc2CN2CCCC(CO)C2)c(C)s1 (stereo unspecified),n,u,u,u,5.62µM
COc1ccc(-c2cn3nc(SCC(=O)Nc4cc(C)cc(C)c4)ccc3n2)cc1,u,n,x,n,x
O=C(Nc1ccc2c(c1)OCCO2)c1ccc(Cl)c(S(=O)(=O)N2CCOCC2)c1,n,n,x,n,n
CC(C)C[C@H]1COc2cc(Br)ccc2S(=O)(=O)N1Cc1ccc(F)cc1F,x,x,x,n,x
Cc1ccc(S(=O)(=O)N/N=C\c2ccc([N+](=O)[O-])o2)cc1,n,n,13µM,n,n
CN(C)c1cccc(-c2nnc(SCC(=O)NCc3ccco3)n2C)c1,n,n,x,x,x
O=C(C=Cc1ccccc1)Nc1cccc(C(=O)NCc2ccccc2)c1,x,x,x,n,x
O=C(NCC(=O)N1CCN(C(c2ccccc2)c2ccccc2)CC1)c1ccccc1Br,n,n,x,x,x
O=C(CCCN1C(=O)/C(=C\c2ccccc2)SC1=S)Nc1ccc(O)cc1,28.2µM,u,u,u,u
CCOC(=O)c1sc(N)c(C(=O)OCC)c1COC(=O)C1CC(=O)N(Cc2ccco2)C1 (stereo unspecified),n,x,12.6µM,n,n
